Source: PubChem
Pol iota inh: qHTS for Inhibitors of Polymerase Iota. AID 588590, 2011. Potency, µM (highest dose often 115 µM), inactives show at the top dose activity, negative = inhibition, actives largely listed as inhibitors. DNA polymerase iota (Homo sapiens), Q9UNA4. actives 1% (n = 390,000). Pol iota fluorescent replication assay, 10 min
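Fluorescent replication assay read twice, at 0 min and 10 min after adding 50 nM (final) substrate. Enzyme (10 nM) and compounds were first incubated 15 min at room temperature; enzyme-free buffer wells were negative controls.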
POLH inh: qHTS for Inhibitors of Polymerase Eta; DNA polymerase eta (Homo sapiens), Q9Y253; recombinant Pol eta, fluorescent DNA replication assay; Potency, µM (doses to about 114 µM), inactives show at the highest dose activity change, negative = inhibition, most hits filed as inhibitors; actives 1.2% (n = 390,000); AID 588591, 2011; also: % is scaled to controls: 0 for no effect and ±100 for the full control effect
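Pol eta (10 nM) was preincubated with compounds for 15 min at room temperature, after which fluorescent replication substrate (50 nM final) was added to start the reaction. Fluorescence was read kinetically at 0 and 10 min.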
Pol kappa inh: qHTS for Inhibitors of Polymerase Kappa | actives 0.53% (n = 400,000) | purified Pol kappa, fluorescent DNA synthesis assay, 10 min | AID 588579, 2011 | Potency, µM (doses to about 107 µM), inactives show at the highest dose activity, negative = inhibition, hits mostly inhibitors | DNA polymerase kappa (Homo sapiens), Q9UBT6; also: % is scaled to controls: 0 for no effect and ±100 for the full control effect
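10 nM Pol kappa was preincubated with compounds for 15 min at room temperature. Reaction started with 50 nM (final) substrate. Fluorescence read kinetically at 0 and 10 min.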
Pol beta inh: qHTS Assay for Inhibitors of DNA Polymerase Beta | P06746 | Pol beta primer extension/strand displacement, fluorescence kinetic | Potency, µM (highest dose often 114 µM), inactives show at the highest dose activity change, negative = inhibition, hits mostly inhibitors | actives 1.3% (n = 340,000); also: % is scaled to controls: 0 for no effect and ±100 for the full control effect
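Reaction started by 50 nM substrate onto compound-treated Pol beta (10 nM, 15 min preincubation, room temperature); plates read at 0 min and 10 min. Normalized concentration-effect data fitted by four-parameter Hill equation.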
FEN1 inh: qHTS Assay for the Inhibitors of Human Flap endonuclease 1 (FEN1); P39748; Recombinant FEN1 flap cleavage, fluorescence, 15 min; Potency, µM (top dose mostly 114 µM), for inactives: at the highest dose activity change, negative = inhibition, actives largely listed as inhibitors; actives 0.35% (n = 390,000); also: % is scaled to controls: 0 for no effect and ±100 for the full control effect; nearly all actives have a fitted effect of over 65% in size
Target sequence (P39748 whole entry, looked up): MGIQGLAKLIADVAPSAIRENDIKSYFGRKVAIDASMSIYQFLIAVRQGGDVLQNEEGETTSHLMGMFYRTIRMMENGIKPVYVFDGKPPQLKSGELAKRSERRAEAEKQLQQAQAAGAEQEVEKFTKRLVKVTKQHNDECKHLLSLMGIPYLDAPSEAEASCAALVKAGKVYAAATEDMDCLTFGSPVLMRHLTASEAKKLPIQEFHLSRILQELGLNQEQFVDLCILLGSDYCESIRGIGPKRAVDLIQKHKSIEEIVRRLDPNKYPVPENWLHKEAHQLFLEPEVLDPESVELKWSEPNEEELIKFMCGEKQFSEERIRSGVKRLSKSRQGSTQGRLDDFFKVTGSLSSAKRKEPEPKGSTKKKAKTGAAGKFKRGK
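Nuclease activity of 10 nM FEN1 was measured after 15 min of room-temperature exposure to titrated compounds, by adding 50 nM flap substrate and reading plates at 0 and 15 min.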
WRN helicase inh: qHTS for Inhibitors of WRN Helicase | Bifunctional 3'-5' exonuclease/ATP-dependent helicase WRN (Homo sapiens), Q14191 | WRN helicase unwinding, fluorescent forked duplex, kinetic | Potency, µM (titrated, usually from 114 µM), inactives show at the top dose activity change, negative = inhibition, actives largely listed as inhibitors | actives 0.46% (n = 360,000); also: % is scaled to controls: 0 for no effect and ±100 for the full control effect; nearly all actives have a fitted effect of over 55% in size
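WRN at 20 nM final preincubated with compound 15 min at room temperature; reaction started with 100 nM fluorophore/quencher forked duplex oligonucleotide and 2 mM ATP final. Unwinding followed kinetically by red fluorescence (ex 525, em 598 nm).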
Starred values were filed as active, the others as inactive; ? = inconclusive; nt = not tested or not shown; ! = not active in a repeat; [ ] = another dose, or the depositor's remark. In the library only some 2.4% were active in any assay of this set; here they are far more common. Calls follow the shape of the dose curve; as a rule, active = well fitted curve in the direction sought with a large enough effect; inconclusive = small, poorly fitted or top-dose-only effect, or another doubt; inactive = no such curve, though single readings can be large; an effect the other way counts as inactive or inconclusive. Potency is read from the fitted curve at half-maximal effect.

SMILES	Pol iota inh	POLH inh	Pol kappa inh	Pol beta inh	FEN1 inh	WRN helicase inh
CCc1c(C)sc2c1CCN(Cc1ccc(F)cc1)C2c1ccccc1 (stereo not given)	14%	-18%	-9%[60.1 µM]	5%	-10%	nt
Cc1ccc(Cl)cc1NC(=O)Cn1c(=O)oc2cc(S(=O)(=O)N3CCCCCC3)ccc21	21%	12%	-7%[60.1 µM]	3%	-5%	nt
CCN(c1ccccc1)S(=O)(=O)c1nnc(NC(=O)C(C)Oc2ccccc2)s1 (stereo not given)	9%	-12%	-13%	0%	1%	nt
O=C(NNC(=O)c1cc2cc3ccccc3nc2s1)c1ccc(F)cc1	?	?	-37%	0.32µM*	-10%	-23%[57.1 µM]
O=C(NCCCN1CCOCC1)C(=O)N/N=C/c1c2ccccc2cc2ccccc12	22%	-8%	-24%	-11%	40µM*	-31%[57.1 µM]
Cc1ccc(N2C(=O)/C(=C/c3ccco3)SC2=S)cc1	?	-23%	?	?	-5%	-13%
COc1ccc(C(=O)Nc2ccc(-c3nc4ncccc4o3)cc2)cc1	-1%	5%	2%	20%	3%	nt
CCOC(=O)c1ccc(NC(=O)CN2C(=O)c3cccnc3Sc3ccccc32)cc1	-3%	-7%	-12%	-1%	-9%	nt
N[C@H](C(=O)O)[C@H](OCc1ccccc1)C(=O)O	nt	nt	-9%[19.4 µM]	nt	nt	nt
CCc1ccc(NC(=O)CC2C(=O)N(c3ccc(Cl)cc3)C(=O)N2C2CCCC2)cc1 (stereo not given)	89µM*	-14%	?	0%	40µM*	nt
O=C(/C=C\c1ccco1)Nc1nc(-c2ccc3ccccc3c2)cs1	-2%	-9%	-15%	12%[57.1 µM]	-8%	?
CSc1ccc(CNC(=O)Cn2c(-c3cccs3)cc3cc(F)ccc32)cc1	14%	-16%	-2%	6%	23%	nt
Cc1c(Cn2ccnc2)c2ccccc2n1CCC(=O)O	nt	nt	0%[19.4 µM]	nt	nt	nt
CC1(C)OC(=O)C2(Cc3ccccc3N3CCCC32)C(=O)O1 (stereo not given)	79µM*	nt	?	nt	10%	nt
C[C@@H](NC(=O)/C(C#N)=C/c1ccc(O)c(O)c1)c1ccccc1	?	14µM*!	?	10%[57.1 µM]	?	-14%
CCCn1c(N)c(N(CCOC)C(=O)c2cc(Cl)nc3ccccc23)c(=O)[nH]c1=O	6%	-19%	-6%	nt	-2%	0%
COc1ccc(OC)c(NC(=O)c2c(NCc3ccc(C)o3)sc3c2CCC(C)C3)c1 (stereo not given)	-14%	-9%	-11%[60.1 µM]	?	-22%	nt
CC(=O)OCC(NC(=O)C1CCCN1C(=O)OC(C)(C)C)C1OC(n2ccc(=O)[nH]c2=O)C(OC(C)=O)C1OC(C)=O (stereo not given)	12%	nt	-14%	nt	-9%	nt
N#Cc1c(C(F)(F)F)cc(-c2cccs2)nc1SCC(=O)Nc1ccc(Cl)cc1	10%	-15%	-11%	23%	-6%	nt
CCOc1[nH]c(/N=C/c2ccco2)c(C#N)c1C#N	?	14µM*	?	12%	-10%	-20%[57.1 µM]
COc1ccc(NC(=O)c2c(NCc3ccc(N(C)C)cc3)sc3c2CCC3)cc1	-5%	-6%	-9%[60.1 µM]	8%	-15%	nt
COc1ccc(NC(=O)N2CC[C@@]3(CCCNC3)C2)cc1	nt	nt	-2%[60.1 µM]	nt	nt	nt
O=c1cc(CN2CCN(S(=O)(=O)c3ccc4c(c3)OCCO4)CC2)c2ccc(O)cc2o1	35µM*	?	?	35µM*	-9%	-20%
COc1ccc(/C=N/NC(=O)c2ccc(NC(=O)c3cccc([N+](=O)[O-])c3)cc2)c(C(=O)O)c1OC	?	79µM*	0%	71µM*	-7%	-6%[11.6 µM]
COc1cccc(NC(=O)Nc2cc(-c3cn4cccnc4n3)ccc2C)c1	7%	-28%	-4%	7.9µM*	-2%	nt
SMILES	Pol iota inh	POLH inh	Pol kappa inh	Pol beta inh	FEN1 inh	WRN helicase inh
Cc1ccc2nccnc2c1	-18%	nt	8%	nt	-6%	nt
c1ccc2nc(-c3cc4ccccc4s3)ccc2c1	5%	nt	-3%	nt	-17%	nt
CC1=NN(c2ccc(C)c(C)c2)C(=O)C1C(c1cccc(O)c1)C1C(=O)N(c2ccc(C)c(C)c2)N=C1C (stereo not given)	?	-13%	-4%	-6%	?	?
O=C1ON=C(c2ccccc2)/C1=C/c1ccco1	22µM*	?	28µM*	25µM*	?	?
O=C(O)COc1ccc(C(=O)c2cccs2)c(Cl)c1Cl	nt	nt	1%[19.4 µM]	nt	nt	nt
O=C(N/N=C/c1ccc(O)c(O)c1O)/C(=C/c1ccc([N+](=O)[O-])cc1)NC(=O)c1ccccc1	?	-12%	-39%	7%	?	40µM*
COc1ccc(OCC(=O)Nc2cccc(-c3nc4ccccc4s3)c2C)cc1	18%	nt	8%	4%	42%	nt
COC(=O)c1sc(N)c(C(=O)OC)c1COC(=O)CCNS(=O)(=O)c1ccc(C)cc1	89µM*	?	-9%	10%	-16%	-12%[57.1 µM]
CC(=O)c1cccc(S(=O)(=O)N2CCC(C(=O)OC3CCOC3=O)CC2)c1 (stereo not given)	?	45µM*	-23%	nt	17%	-19%
O=C(O)[C@H]1O[C@@H](Oc2ccc3ccc(=O)oc3c2)[C@H](O)[C@@H](O)[C@@H]1O	nt	nt	17%[60.1 µM]	nt	nt	nt
CC(=O)Oc1ccc(-c2nc(-c3ccccc3)no2)cc1	8%	nt	-10%	nt	-11%	nt
C/C(=N\NC(=O)c1cccc(F)c1)c1ccc(NC(=O)Cc2ccccc2)cc1	30%	-22%	-10%	-23%	-1%	-8%
O=C(O)CCN1C(=O)/C(=C\c2cccc(OCC(=O)Nc3ccc(Cl)cc3)c2)SC1=S	?	1%	?	56µM*	0%	-32%
